Results: PubChem BioAssay (Tox21)
Values without a mark were called inactive. Inconclusive results are not listed. Where a call stands in place of a potency, no number is given. Calls of active or inactive are those of the source. Unless noted, calls come from the whole dose curve; as a rule, active = well fitted curve in the direction sought with a large enough effect in the repeat runs; inconclusive = weak or mixed curves; inactive = no such curve, though single readings can be large; an effect the other way counts as inactive or inconclusive.

Experiments:
[1] = qHTS assay to identify small molecule agonists of the androgen receptor (AR) signaling pathway in the presence of an antagonist - cell viability counter screen (AID 1259379); note: nearly all actives have a fitted effect of over 25% in size; note: potency is the fitted concentration of half-maximal effect
How it was run: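 Viability counter screen: CellTiter-Fluor fluorescence, measured in the same wells as the luciferase read-out. MDA-kb2 cells, 3,000/well, with nilutamide at 3.0uM final and compounds at 15 concentrations, 16 hr at 37C, 0% CO2.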

[2] = target: Androgen receptor (Homo sapiens) (UniProt P10275); experiment: qHTS assay to identify small molecule agonists of the androgen receptor (AR) signaling pathway in the presence of an antagonist (AID 1259381; calls by dose curve; note: nearly all actives have a fitted effect of over 15% in size)
How it was run: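 Luciferase read-out (ONE-Glo, 30min room temperature) in MDA-kb2 MMTV-reporter cells; agonist mode run in presence of AR antagonist nilutamide, 3.0uM final. Compounds tested as 15-point series, 16hr exposure at 37C, 0% CO2.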

[3] = qHTS assay to identify small molecule antagonists of the estrogen receptor beta (ER-beta) signaling pathway - cell viability counter screen (AID 1259382); note: nearly all actives have a fitted effect of over 55% in size; note: potency is the fitted concentration of half-maximal effect
How it was run: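 Luminescent ATP read-out (CellTiter-Glo, 30 min, RT) taken in the same wells as the bla reporter assay. HEK293T ER-beta-UAS-bla cells in 2% charcoal-stripped FBS were exposed to compounds with 1nM E2 for 16 hr at 37C.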

[4] = target: Estrogen receptor (Homo sapiens) (UniProt P03372); experiment: qHTS assay to identify small molecule agonists of the estrogen receptor alpha (ER-alpha) signaling pathway in the presence of an antagonist (AID 1259383; calls by dose curve; note: top concentration of the series differs between compounds; nearly all actives have a fitted effect of over 15% in size)
How it was run: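 Luciferase luminescence (ONE-Glo, 30min at room temperature) measured in VM7Luc4E2 cells after 22hr compound exposure at 15 concentrations, with 10.0nM ICI-182,780 final present; cells express endogenous ER-alpha and carry four EREs upstream of luciferase.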

[5] = qHTS assay to identify small molecule agonists or antagonists of the thyroid stimulating hormone receptor (TSHR) signaling pathway - wild type cell line counter screen (AID 1259384; calls by dose curve)
How it was run: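 Wild-type Hek293 cells, 800/well, 18 h at 37C, then compound with Ro20-1724 for 30 min RT. cAMP by HTRF (cAMP-d2/anti-cAMP cryptate), 1 h RT, fluorescence read. 15 concentrations, triplicates.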

[6] = qHTS assay to identify small molecule agonists of the estrogen receptor alpha (ER-alpha) signaling pathway in the presence of an antagonist - cell viability counter screen (AID 1259386);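 note: cells exposed to compounds for 22 h at 37 °C before the viability read; nearly all actives have a fitted effect of over 30% in size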; note: potency is the fitted concentration of half-maximal effect
How it was run: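 Read-out: CellTiter-Fluor fluorescence after 1hr reagent incubation, measured in the same wells as the luciferase readout. VM7Luc4E2 cells were exposed to 15 compound concentrations with 10.0nM ICI-182,780 for 22hr at 37C.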

[7] = target: Thyrotropin receptor (Homo sapiens) (UniProt P16473); experiment: qHTS assay to identify small molecule antagonists of the thyroid stimulating hormone receptor (TSHR) signaling pathway (AID 1259385; calls by dose curve; note: nearly all actives have a fitted effect of over 20% in size; note: potency is the fitted concentration of half-maximal effect)
How it was run: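 TSHR-HEK293 cells (800/well) plated 18 h, then compounds with Ro20-1724 and TSH at 1.5 ng/mL final, 30 min at room temperature. cAMP quantified by HTRF (cAMP-d2/anti-cAMP-cryptate, 1 h); 15 concentrations in triplicate.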

[8] = qHTS assay to identify small molecule agonists of the estrogen receptor beta (ER-beta) signaling pathway - cell viability counter screen (AID 1259380); note: nearly all actives have a fitted effect of over 30% in size; note: potency is the fitted concentration of half-maximal effect
How it was run: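 Luminescence read-out (CellTiter-Glo, 30 min, room temp) taken in the same wells as the beta-lactamase reporter assay; ER-beta-UAS-bla HEK293T cells exposed to DMSO-dissolved compounds for 16 hr at 37C in 2% charcoal-stripped FBS medium.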

Chain of Estrogen receptor (Homo sapiens) (P03372 whole entry, looked up): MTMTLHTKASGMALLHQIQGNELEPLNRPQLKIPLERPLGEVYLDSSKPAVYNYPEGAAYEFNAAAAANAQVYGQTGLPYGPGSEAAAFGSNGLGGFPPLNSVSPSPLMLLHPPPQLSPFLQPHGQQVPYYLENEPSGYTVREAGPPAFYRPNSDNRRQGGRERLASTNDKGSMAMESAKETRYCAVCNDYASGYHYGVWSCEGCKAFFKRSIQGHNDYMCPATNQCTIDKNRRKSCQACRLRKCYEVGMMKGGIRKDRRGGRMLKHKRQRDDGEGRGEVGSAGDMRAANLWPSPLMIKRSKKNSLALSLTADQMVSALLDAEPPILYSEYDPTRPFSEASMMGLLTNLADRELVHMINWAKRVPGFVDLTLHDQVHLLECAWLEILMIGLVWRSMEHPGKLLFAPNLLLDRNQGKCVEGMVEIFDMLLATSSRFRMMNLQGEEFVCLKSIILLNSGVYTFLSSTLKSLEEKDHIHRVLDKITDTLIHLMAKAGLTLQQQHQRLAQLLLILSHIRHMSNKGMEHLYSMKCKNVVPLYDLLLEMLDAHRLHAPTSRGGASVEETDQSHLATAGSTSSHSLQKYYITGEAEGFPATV
Chain of Androgen receptor (Homo sapiens) (P10275 whole entry, looked up): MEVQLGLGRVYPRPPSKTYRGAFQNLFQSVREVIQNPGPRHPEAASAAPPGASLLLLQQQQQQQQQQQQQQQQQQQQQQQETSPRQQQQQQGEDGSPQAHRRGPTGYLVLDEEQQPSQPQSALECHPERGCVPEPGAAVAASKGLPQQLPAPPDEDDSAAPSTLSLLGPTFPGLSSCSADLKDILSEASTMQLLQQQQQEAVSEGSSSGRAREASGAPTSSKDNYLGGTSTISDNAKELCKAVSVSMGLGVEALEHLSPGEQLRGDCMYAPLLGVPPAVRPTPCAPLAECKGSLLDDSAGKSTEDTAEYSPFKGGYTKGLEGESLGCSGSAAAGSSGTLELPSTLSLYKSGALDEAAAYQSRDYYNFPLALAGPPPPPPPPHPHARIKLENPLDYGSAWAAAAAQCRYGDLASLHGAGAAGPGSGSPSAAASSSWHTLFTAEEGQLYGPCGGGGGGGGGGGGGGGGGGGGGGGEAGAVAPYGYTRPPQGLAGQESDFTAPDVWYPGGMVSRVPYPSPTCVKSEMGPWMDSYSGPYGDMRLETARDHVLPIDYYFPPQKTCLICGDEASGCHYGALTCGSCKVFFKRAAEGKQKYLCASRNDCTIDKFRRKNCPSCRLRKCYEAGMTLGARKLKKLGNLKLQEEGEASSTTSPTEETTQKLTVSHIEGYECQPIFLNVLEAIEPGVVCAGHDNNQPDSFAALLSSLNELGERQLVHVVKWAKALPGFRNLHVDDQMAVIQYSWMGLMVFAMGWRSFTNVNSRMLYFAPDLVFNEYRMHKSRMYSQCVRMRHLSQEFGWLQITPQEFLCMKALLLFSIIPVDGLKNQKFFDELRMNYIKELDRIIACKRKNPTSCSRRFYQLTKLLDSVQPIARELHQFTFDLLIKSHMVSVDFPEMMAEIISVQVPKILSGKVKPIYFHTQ
Chain of Thyrotropin receptor (Homo sapiens) (P16473 whole entry, looked up): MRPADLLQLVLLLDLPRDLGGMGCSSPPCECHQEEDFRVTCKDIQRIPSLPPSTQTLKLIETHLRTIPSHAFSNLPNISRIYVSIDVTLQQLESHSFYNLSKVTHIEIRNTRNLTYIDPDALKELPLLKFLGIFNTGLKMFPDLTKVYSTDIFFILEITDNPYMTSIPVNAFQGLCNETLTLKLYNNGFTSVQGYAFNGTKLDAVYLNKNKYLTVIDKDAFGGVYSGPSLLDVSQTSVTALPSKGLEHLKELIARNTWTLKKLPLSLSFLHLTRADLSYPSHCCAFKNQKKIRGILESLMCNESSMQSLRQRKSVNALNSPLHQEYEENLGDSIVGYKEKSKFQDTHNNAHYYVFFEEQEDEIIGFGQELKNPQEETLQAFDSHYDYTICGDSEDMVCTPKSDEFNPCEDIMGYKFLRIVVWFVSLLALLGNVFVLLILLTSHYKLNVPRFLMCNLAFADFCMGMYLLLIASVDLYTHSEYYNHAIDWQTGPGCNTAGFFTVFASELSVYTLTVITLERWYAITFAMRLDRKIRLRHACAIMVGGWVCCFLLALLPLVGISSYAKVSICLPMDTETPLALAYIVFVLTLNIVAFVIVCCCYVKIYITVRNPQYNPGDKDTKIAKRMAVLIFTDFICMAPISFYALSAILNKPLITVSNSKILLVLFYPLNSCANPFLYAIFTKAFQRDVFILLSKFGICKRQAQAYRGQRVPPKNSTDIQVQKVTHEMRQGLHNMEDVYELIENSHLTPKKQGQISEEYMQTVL

## c1cc(C(c2ccc(OCC3CO3)cc2)c2ccc(OCC3CO3)cc2)ccc1OCC1CO1 (centres undefined)
[1]
  Potency: inactive
[2]
  Potency: inactive
[3]
  Potency: inactive
[4]
  Potency: inactive
[5]
  outcome: inactive
[6]
  Potency: inactive

## CNC(=O)c1ccccc1
[1]
  Potency: inactive
[3]
  Potency: inactive
[4]
  Potency: inactive
[5]
  outcome: inactive
[7]
  Potency: inactive
[6]
  Potency: inactive

## C=C(C)C(=O)OCC(O)COc1ccc(C(C)(C)c2ccc(OCC(O)COC(=O)C(=C)C)cc2)cc1 (centres undefined)
[1]
  Potency: 30.6 µM (active)
[8]
  Potency: 61.1 µM (active)
[4]
  Potency: inactive
[5]
  outcome: inactive

## C/C=C1/C(=O)C[C@H]2[C@@H]3CCC4=CC(=O)CC[C@]4(C)[C@H]3CC[C@]12C
[1]
  Potency: 54.3 µM (active)
[3]
  Potency: inactive
[4]
  Potency: inactive
[6]
  Potency: inactive

## CC(=O)S[C@@H]1CC2=CC(=O)CC[C@]2(C)[C@H]2CC[C@@]3(C)[C@@H](CC[C@@]34CCC(=O)O4)[C@H]12
[1]
  Potency: inactive
[8]
  Potency: 30.6 µM (active)
[4]
  Potency: inactive
[5]
  outcome: inactive
[7]
  Potency: inactive

## COC(=O)C1=C(C)NC(C)=C(C(=O)OCCc2ccc(N3CCN(C(c4ccccc4)c4ccccc4)CC3)cc2)C1c1cccc([N+](=O)[O-])c1 (centres undefined)
[1]
  Potency: inactive
[2]
  Potency: inactive
[3]
  Potency: inactive
[6]
  Potency: inactive

## CCCCCCCCCCCCCCCC(=O)OC[C@H](O)[C@H]1OC(=O)C(O)=C1O
[1]
  Potency: inactive
[2]
  Potency: inactive
[4]
  Potency: inactive
[5]
  outcome: inactive
[7]
  Potency: inactive
[6]
  Potency: inactive

## O=C1C=CC(=O)N1c1ccc(Cc2ccc(N3C(=O)C=CC3=O)cc2)cc1
[1]
  Potency: 48.6 µM (active)
[8]
  Potency: 48.6 µM (active)
[4]
  Potency: inactive
[5]
  outcome: inactive
[7]
  Potency: 48.6 µM (active)
[6]
  Potency: inactive

## O=C1c2c(O)ccc(Nc3ccc(CCO)cc3)c2C(=O)c2c([N+](=O)[O-])ccc(O)c21
[1]
  Potency: 43.3 µM (active)
[2]
  Potency: inactive
[6]
  Potency: 30.6 µM (active)

## N/C(=N\N=C\c1ccc(Cl)cc1)N/N=C/c1ccc(Cl)cc1
[1]
  Potency: 29.8 µM (active)
[8]
  Potency: 29.8 µM (active)
[4]
  Potency: inactive
[5]
  outcome: inactive
[6]
  Potency: inactive

## Cc1[nH]nc2c1N=C(c1ccccc1Cl)c1cc([N+](=O)[O-])ccc1N2
[1]
  Potency: 30.6 µM (active)
[8]
  Potency: 27.3 µM (active)
[3]
  Potency: 48.6 µM (active)
[5]
  outcome: inactive
[6]
  Potency: 27.3 µM (active)

## CCc1oc2ccccc2c1C(=O)c1cc(Br)c(O)c(Br)c1
[1]
  Potency: inactive
[2]
  Potency: inactive
[3]
  Potency: inactive
[4]
  Potency: inactive
[5]
  outcome: inactive
[7]
  Potency: inactive
[6]
  Potency: inactive

## NNC(=O)c1cccc(C(=O)NN)c1
[1]
  Potency: inactive
[2]
  Potency: inactive
[3]
  Potency: inactive
[4]
  Potency: inactive
[6]
  Potency: inactive

## CC(C)(C)C1CCC(CC2=C(O)c3ccccc3C(=O)C2=O)CC1 (centres undefined)
[1]
  Potency: 13.3 µM (active)
[2]
  Potency: inactive
[4]
  Potency: inactive
[5]
  outcome: inactive
[7]
  Potency: inactive

## COc1cc(/C=C/C(=O)O[C@H]2CC[C@]34C[C@]35CC[C@]3(C)[C@@H]([C@H](C)CCC=C(C)C)CC[C@@]3(C)[C@@H]5CC[C@H]4C2(C)C)ccc1O
[1]
  Potency: inactive
[8]
  Potency: inactive
[6]
  Potency: inactive

## CCCN(CCC)c1c([N+](=O)[O-])cc(C(F)(F)F)c(N)c1[N+](=O)[O-]
[1]
  Potency: 60.9 µM (active)
[8]
  Potency: 21.6 µM (active)
[4]
  Potency: inactive
[5]
  outcome: inactive

## O=C(Nc1cccc(Cl)c1)OCC#CCCl
[1]
  Potency: 54.5 µM (active)
[8]
  Potency: 54.5 µM (active)
[5]
  outcome: inactive
[7]
  Potency: inactive
[6]
  Potency: 61.1 µM (active)

## CCCCCCCC[N+](CCCCCCCC)(CCCCCCCC)CCCCCCCC
[1]
  Potency: 17.2 µM (active)
[8]
  Potency: 30.6 µM (active)
[4]
  Potency: inactive
[5]
  outcome: inactive
[7]
  Potency: 61 µM (active)
[6]
  Potency: 12.2 µM (active)

## NC(=O)CC[C@@H]1NC(=O)[C@H](Cc2ccccc2)NC(=O)[C@H](Cc2ccc(O)cc2)NC(=O)CCSSC[C@@H](C(=O)N2CCC[C@H]2C(=O)N[C@@H](CCCN=C(N)N)C(=O)NCC(N)=O)NC(=O)[C@H](CC(N)=O)NC1=O
[1]
  Potency: inactive
[8]
  Potency: inactive
[3]
  Potency: inactive
[5]
  outcome: inactive
[6]
  Potency: inactive

## CC[C@H]1O[C@]2(CC[C@@H]1C)C[C@@H]1C[C@@H](C/C=C(\C)C[C@@H](C)/C=C/C=C3\CO[C@@H]4[C@H](O)C(C)=C[C@@H](C(=O)O1)[C@]34O)O2
[1]
  Potency: 60.6 µM (active)
[8]
  Potency: 24.1 µM (active)
[4]
  Potency: inactive
[5]
  outcome: inactive
[7]
  Potency: inactive
[6]
  Potency: 68 µM (active)

## CNc1ccc(O)cc1
[1]
  Potency: 61 µM (active)
[8]
  Potency: 30.6 µM (active)
[3]
  Potency: 61 µM (active)
[6]
  Potency: 61 µM (active)

## CC[C@H](c1ccc(O)cc1)[C@@H](CC)c1ccc(O)cc1
[1]
  Potency: inactive
[2]
  Potency: inactive
[3]
  Potency: inactive
[6]
  Potency: inactive

## O=c1[nH]cnc2nc[nH]c12
[1]
  Potency: inactive
[8]
  Potency: inactive
[4]
  Potency: inactive
[5]
  outcome: inactive
[7]
  Potency: inactive
[6]
  Potency: inactive

## C[n+]1cc2c3c(ccc2c2ccc4cc5c(cc4c21)OCO5)OCO3
[1]
  Potency: 11.6 µM (active)
[2]
  activation: -10.3% [at 19 µM]
[3]
  Potency: 3.66 µM (active)
[5]
  cAMP activity change: 4.72% [at 18.9 µM]

## COc1cccc2c1C(=O)c1c(O)c3c(c(O)c1C2=O)C[C@@](O)(C(=O)CO)C[C@@H]3O[C@H]1C[C@H](N)[C@H](O[C@@H]2CCCCO2)[C@H](C)O1
[2]
  Potency: inactive
[5]
  outcome: inactive
[7]
  Potency: inactive

## COc1ccc(CN2CCN(C(c3ccc(F)cc3)c3ccc(F)cc3)CC2)c(OC)c1OC
[8]
  Potency: 11.9 µM (active)
[3]
  Potency: 10.6 µM (active)
[5]
  outcome: inactive
